Shown is part of a subset that was picked to be rich in hits.
KDM5B inhibitor – blocks human KDM5B histone demethylase activity | Q9UGL1 | KDM5B demethylase, FDH-coupled NADH fluorescence (FDH is formaldehyde dehydrogenase) | Potency, µM (highest dose often 57.7 µM), usual class: inhibitors | actives 2.6% (n = 220,000); active = well fitted inhibition curve with a large enough effect; also: nearly all actives have a fitted effect of over 70% in size
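KDM5BΔAP (200 nM final) in 50 mM HEPES pH 7.5, 0.01% Tween-20 was preincubated 10 min at RT with compound over a concentration range. Substrate mix (H3K4me3 12.5 µM, α-KG 25 µM, Fe²⁺, ascorbate, NAD⁺, FDH) was added, and NADH fluorescence change over 30 min gave dose-response curves.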
Of the large screens only hits and unclear results are named; the others gave an inactive call.

CC1(C(=O)N2CCOCC2)CN(Cc2ccccc2)Cc2ccc(Nc3ccccc3)nc21 (centres undefined)	KDM5B inhibitor 28.2µM
COc1ccc(CC(=O)N2CCC(Cc3nc(-c4ccc(OC)cc4)no3)CC2)cc1	none
Cc1cc(C(=O)NC2CCNCC2)c2c(C3CCNCC3)noc2n1	none
Cc1ccccc1NC(=O)N1CCC(N2CCCC(C(=O)N3CCCC3)C2)CC1 (centres undefined)	KDM5B inhibitor 22µM
O=C(N/N=C/c1cccs1)c1n[nH]c2c1CCCC2	none
Cc1ccc(-c2noc(-c3nc(-c4cccnc4)no3)n2)cc1	none
CCCNC(=O)C(N)Cc1c[nH]c2ccccc12 (centres undefined)	none
c1cc(-c2noc([C@@H]3CCCN3C3CCC3)n2)cc(N2CCOCC2)n1	KDM5B inhibitor 35µM
CCN(CC)CCNC(=O)c1ccc(CSc2nc3ccncc3n2Cc2cccc(F)c2)cc1	none
CCCCc1ccc(-c2ccc(C#N)cc2)nc1	none
CN(C)C(=O)c1nc(-c2cccc(F)c2)c2cnccn12	KDM5B inhibitor 35µM
O=C(Nc1ccc(C(F)(F)F)cc1)c1cc(N2C(=O)CCS2(=O)=O)ccc1Cl	none
O=C(c1cccnc1)N1C[C@@H]2OCC(=O)N(CC3CC3)[C@@H]2C1	none
CN(CC1CCOC1)S(=O)(=O)c1cccc(Br)c1 (centres undefined)	none
CN1CCN(CCCNc2nc3ccccc3c3nc(-c4ccccc4)nn23)CC1	none
COc1ccc(NC(=O)c2cn3ccnc(-c4ccc(C)cc4)c3n2)c(OC)c1	none
C[S+](=O)([O-])N1CCC2(CC1)CN(C(=O)c1c[nH]c3ccccc13)Cc1ccccc1O2	none
O=C1COc2ccc(-c3ccoc3)nc2CN1Cc1ccc(C(F)(F)F)cc1	KDM5B inhibitor 35.5µM
COc1ccc(S(N)(=O)=O)cc1C(=O)NCC(C)(C)N1CCCCC1	none
O=C(CCCO)NNc1c2ccccc2nc2ccccc12	none
Cc1cc(N2CCOCC2)nc2ccc(NC(=O)NC(C)C)cc12	none
Cc1c(Cl)cccc1NC(=S)NCC(C)N1CCCCC1C (centres undefined)	none
COc1cccc(CN2CCc3nc(N4CCN(C)CC4)[nH]c(=O)c3CC2)c1	none
COc1ccccc1Nc1ncc2c(n1)CN(C(=O)c1ccccc1)CCN2	none
COc1ccc(-c2nc(C3CC(=O)N(c4ccc(C)cc4)C3)no2)cc1 (centres undefined)	none
CCCc1noc(-c2nc(-c3ccc4c(c3)OCO4)no2)n1	KDM5B inhibitor 25µM
Cc1c(NC(=O)c2cccs2)cccc1-c1nc2cc(Cl)ccc2o1	none
O=C(c1cn2ccsc2n1)N1CC[C@H](CO)[C@@H](O)C1	none
COc1ccc(CCNC(=O)CN(c2cc(C(F)(F)F)ccc2Cl)S(C)(=O)=O)cc1OC	none
Cc1cn2nc(C(=O)NCc3ccc(C(C)C)cc3)cc2c(N2CCCC2)n1	KDM5B inhibitor 35.5µM
CCC(NC(=O)CCc1c(C)nc(SC)nc1C)c1ccc(Br)cc1 (centres undefined)	none
O=C1NCCCCCCN(C(=O)c2ccoc2)[C@H]2C[C@H](C(=O)N3CCc4ccccc4C3)C[C@@H]12	none
CC(C)NC(=O)[C@@H]1C[C@@H](NC(=O)c2cnc3c(O)cccn3c2=O)CN1C	KDM5B inhibitor 35µM
Cc1cc(-c2cc3c(cn2)CN(Cc2ccccc2F)CCN3)ccn1	KDM5B inhibitor 35.5µM
O=C(NCC1CN(C(=O)c2cccc(O)c2)CC12CN(c1ccccc1)C2)Nc1ccccc1 (centres undefined)	none
Cn1c(=O)[nH]c(=O)c2c1nc(Sc1ccccc1)n2Cc1ccccc1	none
O=C(c1cccc(O)c1)N1CC(COc2ccccc2)C2(C1)CN(C(=O)c1cn[nH]c1)C2 (centres undefined)	none
COc1nccnc1NC1CCN(C(=O)NCc2ccc(F)cc2)CC1	KDM5B inhibitor 28.2µM
Cc1cc(C(=O)NCc2ccc(F)cc2)n(-c2ccccc2)n1	none
CNc1ccc(C)cc1C(=O)NC(C(=O)O)c1c(C)n[nH]c1C (centres undefined)	KDM5B inhibitor 32µM
COc1ccc(-c2[nH]nc3ncc(-c4ccccc4F)nc23)cc1F	none
Cc1ccc(OC(C)C(=O)NC2CCCC2)cc1C (centres undefined)	none
CCc1nc(C)sc1CNC(=O)[C@H]1CNC[C@H](C(=O)N2CCCC2)C1	none
CCCn1ccc2sc(C)c(C(=O)NCc3ccccc3)c2c1=O	none
CCC(=O)c1ccc(OC(=O)c2cc(Br)ccc2Cl)cc1	none
COc1cccc(C(O)c2nc(C(=O)N3CCN(c4ccccn4)CC3)c(C)o2)c1 (centres undefined)	KDM5B inhibitor 25µM
CCn1ccnc1CNc1ccc(-c2nc(-c3ccccc3C)no2)cn1	KDM5B inhibitor 28µM
O=C1CC(c2noc(-c3ccccc3)n2)CN1c1ccc(Cl)cc1 (centres undefined)	none
COCCNc1nc(C)nc2c1CCN(C(=O)c1ccoc1)CC2	none
C#CCN(C)C(=O)c1c(-c2ccc(F)cc2)noc1[C@H](C)O	none
CN(CC(=O)Nc1cccc(F)c1)C(=O)c1ccncc1	none
CN1CCN(C(=O)c2cccs2)CC12CCNC(=O)CC2 (centres undefined)	none
CCN1CCN(CCNC(=O)c2cn3ccnc(-c4ccc(OC)cc4)c3n2)CC1	KDM5B inhibitor 28.2µM
Cc1ccccc1CN(c1ccc(C(=O)N2CCN(C)CC2)cc1)S(C)(=O)=O	none
OC1CCC(NCc2ccc(-c3cnc4c(OCc5ccccc5)nccn34)cc2)CC1 (centres undefined)	KDM5B inhibitor 28µM
CCOC(=O)CNC(=O)Nc1cc(C(=O)NCc2cccc(F)c2)ccc1N1CCCC1	none
Cc1ccc2oc(-c3cc(NC(=O)c4ccccc4C)ccc3O)nc2c1	none
COc1ccc(C(=O)NCC(=O)N2CCCCCCNC(=O)CC2c2ccccc2)c(OC)c1 (centres undefined)	none
COc1ccccc1NC(=O)Cn1c(-c2ccccc2)nc(C)cc1=O	none
CC(=O)N1CCN(c2nc3c(s2)CC(C(=O)NCc2ccccc2C)CC3)CC1 (centres undefined)	none
CC(C)(C)C(=O)NC1(C(F)(F)F)NC(=O)N(c2ccc(F)cc2)C1=O (centres undefined)	none
CC1(CNc2ccccc2)COc2ccc(C(=O)NCc3cccnc3)cc2N1 (centres undefined)	none
COc1cccc(Nc2ccc3nnc(-c4cc(OC)ccn4)n3n2)c1	KDM5B inhibitor 28µM
OC1(CN2CCN(c3ccc(F)c(Cl)c3)CC2)CCCNC1 (centres undefined)	none
Cc1c(C)n(C)c2ccc(C(=O)N3CCN(c4ccccn4)CC3)cc12	none
Cc1c(-c2ccccc2F)[nH]c2ccc(CNC(=O)CC3CCC(=O)N3)cc12 (centres undefined)	KDM5B inhibitor 32µM
COC(=O)N1CCn2c(nn(-c3ccc([N+](=O)[O-])cc3)c2=O)C1	none
CCN(Cc1ccncc1)C(=O)[C@@H]1C[C@@H](O)CN1C1CCN(C(=O)c2cccc(OC)c2)CC1	none
CC(C)c1nc2c(c(-c3ccc(O)cc3)n1)CN(C(=O)c1ccc(F)cc1)CC2	none
CCc1noc(-c2cccn3c(CNC(=O)c4ccccc4Cl)nnc23)n1	KDM5B inhibitor 28µM
O=C(CCC1CCN(S(=O)(=O)c2cccc(F)c2)CC1)NC1CC1	none
Cc1ccccc1-c1[nH]nc2ncc(-c3cnn(C)c3)nc12	KDM5B inhibitor 31.6µM
Cc1cccc(N2CCN(c3nc4ccccc4c4nc(-c5ccccc5)nn34)CC2)c1C	none
NC(=O)CO[C@@H]1CO[C@H]2[C@@H]1OC[C@@H]2NC(=O)C1CCCCC1	none
CCn1ccc2sc(C)c(C(=O)NCCC(C)C)c2c1=O	none
CN(CCC#N)Cc1cc(=O)oc2ccc3ccccc3c12	none
COc1ccc(C(C(=O)NC2CCCC2)N(C(=O)c2ccco2)c2cccc(C(C)=O)c2)cc1OC (centres undefined)	none
Cc1sc2ncn(CCC(=O)NC3CCN(Cc4ccccc4)CC3)c(=O)c2c1C	none

Bioassay records: PubChem BioAssay, National Center for Advancing Translational Sciences (NCATS)
